Bioassay records: PubChem BioAssay, National Center for Advancing Translational Sciences (NCATS)
Marburg entry inh: inhibitors of Marburg virus binding or cell entry; Marburg virus pseudotyped entry inhibition, cell reporter; Potency, µM (doses to about 37.8 µM), without a hit: at the top dose activity change, negative = inhibition, hits mostly inhibitors; hit rate 1.8% among 300,000; AID 540276; calls by dose curve; tested in HEK293 cells; note: potency is the fitted concentration of half-maximal effect; % is set by controls: 0 for no effect and ±100 for the full control effect
Shiga inhibitor: inhibitors of Shiga toxin in Vero cells; hit rate 9.2% among 290,000; AID 2315; Vero cells, Shiga toxin protein synthesis inhibition reporter; inhibition, % at 38.7 µM; in the data active = inhibition mostly above about 28%, no sharp cut-off; inactive = mostly below about 43%; note: 0% is about no effect
CHX counter: counter-screen for Shiga toxin inhibitors: cycloheximide protein synthesis inhibition; cell reporter, cycloheximide protein synthesis inhibition counterscreen; max response, %; hit rate 12% among 300,000; AID 2314; in the data active = max response mostly above about 13%, no sharp cut-off; inactive = mostly below about 14%; note: read at 38.3 µM for the half of the compounds with a filed dose; 0% is about no effect
LASV entry inh: Lassa virus entry inhibition. Lassa virus pseudotype entry inhibition, cell reporter. Potency, µM (titrated, usually from 37.9 µM), for the others: at the top dose activity change, negative = inhibition, actives largely listed as inhibitors. hit rate 1.2% among 300,000. AID 540256; calls by dose curve; tested in HEK293 cells; note: potency is the fitted concentration of half-maximal effect; % is set by controls: 0 for no effect and ±100 for the full control effect; nearly all actives have a fitted effect of over 50% in size
* hit, by the source's call; ? = inconclusive; . = no result given; + = active, no number; [ ] = dose if it differs, or a comment. This is a sample that favours compounds with a hit; in the whole collection about 12% have one here.

SMILES | Marburg entry inh | Shiga inhibitor | CHX counter | LASV entry inh
CC(C)NC(=O)c1[nH]nc2c1CCc1ccccc1-2 | . | 110* | 42* | .
O=C(Nc1nc2c(Cl)c(Cl)ccc2s1)C1CC1 | . | 28* | 25* | .
CCCN(CC(=O)Nc1ccc(Cl)cc1Cl)C(=O)/C=C/c1cccc([N+](=O)[O-])c1 | ? | -15 | -6 | 1%
C/C(=N\NC(=O)c1ccc(C(=O)N/N=C(\C)c2ccco2)o1)c1ccco1 | 2% | -3 | 2 | 8%
COCCCNC(=O)C1=CCN(S(=O)(=O)c2ccc(C)cc2)CC1 | . | -12 | -3 | .
CCCCCCC1(C)NC(=S)N(c2ccccc2)N1 (stereo not drawn) | -22%[46.1 µM] | 3 | 7 | -22%
Cc1noc(C)c1C(=O)Nc1ccc(Cl)cc1C(F)(F)F | 22% | 2 | -4 | 1%
CC12CCC3C(CCC4(O)CC(O)CCC34C=NO)C1(O)CCC2C1=COC(=O)C1 (stereo not drawn) | 0.18µM* | . | . | 0.25µM*
CNC(=O)c1cc2c(s1)-c1ccccc1CC2 | 9% | 100* | 49* | 4%
CN(C)c1ccc(C=Nc2ccccc2C(N)=O)cc1 | 15µM* | 39 | 26* | ?
C/C(N)=C(/C#N)C(=O)CSc1nnc(-c2ccc(OC(F)F)cc2)o1 | ? | 99* | 35* | ?
Cc1cccc(C)c1NC(=O)C1C2C=CC(C2)C1C(=O)NCc1ccccn1 (stereo not drawn) | 6% | 6 | 6 | 14%
O=C(OCC(=O)N1CCCC1)c1cccc(Br)c1 | 25%[46.1 µM] | 54* | 20* | 17%
CC(C)(C)CC(=O)Nc1ccccc1N1CCN(c2ccccc2)CC1 | ? | 23 | 7 | ?
CNC(=S)N/N=C(\C)c1ccc(C(C)(C)C)cc1 | ? | 30* | 24* | 22%
CCC(C)N(C(=O)CSc1ccc(NC(C)=O)cc1)C1CCS(=O)(=O)C1 (stereo not drawn) | 5%[46.1 µM] | -6 | -7 | -6%[46.1 µM]
O=C(NCc1cccs1)c1noc2c1CCCCC2 | -7% | 54* | 23* | 12%
O=C(NCCc1ccc(Cl)cc1)Nc1cccc(Cl)c1 | ? | 37* | 13 | ?
Cc1cccc(CSC2=NN3CCCC(=O)N=C3S2)c1 | 2% | 56* | 43* | ?
CCOc1cc(C2NC(=O)NC2=O)ccc1O (stereo not drawn) | 22%[46.1 µM] | -3 | -6 | ?
c1ccc(-c2c3ccccc3nc3[nH]c4ccccc4c23)cc1 | -42% | -15 | -2 | ?
COc1ccccc1CN=c1c([N+](=O)[O-])nn(-c2ccc3c(c2)OCCO3)n1O | ? | 31* | 62* | 18%
Fc1ccc(-c2nc3c(Cl)cc(C(F)(F)F)cn3c2Cl)cc1 | 2% | + | 32* | ?
Nc1nc2c(-c3ccc(Br)cc3)nnn2c2ccccc12 | . | 96* | 49* | .
COc1ccc(-c2nn3c(-c4ccccc4)nnc3s2)cc1 | -39% | 28 | 10 | -9%
SMILES | Marburg entry inh | Shiga inhibitor | CHX counter | LASV entry inh
COc1ccc(/C=N/NC(=O)c2ccoc2C)cc1O | 10% | 57* | 58* | ?
CCOc1nc(-c2ccccc2)ncc1Oc1ccccc1 | 0%[14.2 µM] | . | . | 24%
COc1ccc(NC(=O)COC(=O)CCNS(=O)(=O)c2ccc(Cl)cc2)cc1 | . | -9 | -2 | .
CC(=O)c1ccc(OC(=O)N(c2ccccc2)c2ccccc2)cc1 | ? | -5 | -3 | 1%
Cc1ccc2onc(CC(=O)N(C)c3ccccc3)c2c1 | . | . | . | -27%[46.1 µM]
CN(C)c1ccc(NC(=O)CN2CCN(CC(=O)Nc3ccc(F)cc3)CC2)cc1 | ? | 11 | 19* | 1%
O=C(c1ccco1)N1CCN(Cc2cccc3ccccc23)CC1 | 5µM* | -26 | -2 | 10µM*
Cc1ccc(-c2nc(C3CCCN(S(=O)(=O)c4ccc(C)cc4)C3)no2)cc1 (stereo not drawn) | . | -12 | -4 | .
CCSc1ccccc1C(=O)Nc1ccc(S(=O)(=O)NC(C)=O)cc1 | ? | -6 | -1 | -15%[46.1 µM]
O=c1c2ccccc2nc2oc3ccccc3n12 | ? | 84* | 42* | ?
N#Cc1c(/N=C/c2cccs2)sc2c1CCCCC2 | ? | 86* | 35* | ?
COc1ccccc1N1CCN(CCCNC(=O)c2nnc(Cc3c(F)cccc3Cl)o2)CC1 | -1%[46.1 µM] | . | . | -2%[46.1 µM]
O=C(Nc1ccc2cn[nH]c2c1)c1ccccc1F | ? | 40* | 60* | ?
c1ccc(-n2ncc3c(NCc4cccs4)ncnc32)cc1 | ? | 52* | 51* | ?
Oc1ccc(/C=N/Nc2ccc(C(F)(F)F)cn2)cc1 | ? | 124* | 37* | 15%[46.1 µM]
CC(=O)C1=C(c2ccc(C)cc2)N(C(C)=O)n2c(nnc2-c2ccccc2)S1 | . | . | . | -7%[46.1 µM]
COc1ccccc1/C=C1\SC(=S)N(CC(=O)Nc2nnc(C)s2)C1=O | . | -22 | -2 | .
CC(/C=C/c1ccccc1)=N/O | -1%[46.1 µM] | 22 | 19* | 5%
CCCCN(C(=O)c1cc2c(s1)CCC2)c1c(N)n(CCC)c(=O)[nH]c1=O | ? | . | . | 0%
COc1ccc(/C=C(\C#N)C(=O)Nc2ccccn2)cc1 | 3%[46.1 µM] | 84 | 21* | -1%
Cc1c(N=NC2=C(O)CCCC2=O)c(=O)n(-c2ccccc2)n1C | -13%[46.1 µM] | -1 | 6 | 0%
Cc1ccc(/C=N/n2cc(-c3ccccc3)[nH]c2=S)s1 | . | 108* | 39* | .
Nc1cccc2c1C(=O)N(C(=O)/C=C/c1cccc(Br)c1)C2=O | -28%[46.1 µM] | 43* | 40* | ?
Cc1ccc(-c2csc(-c3nc(-c4ccc(Br)s4)cs3)n2)cc1 | ? | . | . | 21%[46.1 µM]
CC(=O)SC(C)CC(=O)Nc1ccccc1 (stereo not drawn) | -9% | 17 | -2 | -9%
SMILES | Marburg entry inh | Shiga inhibitor | CHX counter | LASV entry inh
Cc1ccc(-c2nn(Cc3ccccc3)cc2C=O)cc1C | 16% | + | 49* | -14%
COc1cc(NC(=O)COCc2cc(-c3ccc4c(c3)OCO4)on2)c(OC)cc1Cl | . | . | . | 10%[46.1 µM]
Cc1ccccc1OCC(=O)NC1CCCCCCC1 | -21%[46.1 µM] | 59* | 12 | -26%
Cc1cc(C(=O)Nc2cccc3cccnc23)ccc1[N+](=O)[O-] | . | 10 | 13 | .
COc1nc(OC)nc(N2CCC(NC(=O)C(Cc3cccc(OC)c3OC)NC(C)=O)CC2)n1 (stereo not drawn) | . | -4 | -4 | .
CC(=O)OC[C@H]1O[C@H](C#CC(C)(C)C)C=C[C@@H]1OC(C)=O | 16%[14.2 µM] | . | . | .
Cc1cc(N2CCOCC2)n2ncc(-c3ccccc3)c2n1 | ? | 100* | 34* | 2.6µM*
O=C(NCc1cccnc1)C(=O)Nc1nc2ccccc2s1 | -16%[46.1 µM] | 93* | 39* | -3%
CCOc1ccc(C(=O)Nc2cccc(-c3nc4ccccc4[nH]3)c2C)cc1[N+](=O)[O-] | -3% | -10 | -3 | -4%
CCCc1ccc(OCc2nc(-c3ccc(NC(=O)c4ccco4)cc3)no2)cc1 | ? | 57 | 47* | 10µM*
COc1cccc(/C=C/C(=O)Nc2ccc3c(c2)OCCO3)c1OC | ? | 88* | 27* | ?
